This note sets out measurements from PubChem BioAssay AID588347 (National Center for Advancing Translational Sciences (NCATS), 2011).

The other results are listed elsewhere or left out. Records with an inconclusive call do not appear. The source made the active and inactive calls. Calls come from the whole dose curve; as a rule, active = well fitted inhibition curve with a large enough effect; inconclusive = small, poorly fitted or top-dose-only effect, or another doubt; inactive = no such curve, though single readings can be large or run the other way.

Histone acetyltransferase KAT2A (Homo sapiens), sequence (Q92830 whole entry, looked up): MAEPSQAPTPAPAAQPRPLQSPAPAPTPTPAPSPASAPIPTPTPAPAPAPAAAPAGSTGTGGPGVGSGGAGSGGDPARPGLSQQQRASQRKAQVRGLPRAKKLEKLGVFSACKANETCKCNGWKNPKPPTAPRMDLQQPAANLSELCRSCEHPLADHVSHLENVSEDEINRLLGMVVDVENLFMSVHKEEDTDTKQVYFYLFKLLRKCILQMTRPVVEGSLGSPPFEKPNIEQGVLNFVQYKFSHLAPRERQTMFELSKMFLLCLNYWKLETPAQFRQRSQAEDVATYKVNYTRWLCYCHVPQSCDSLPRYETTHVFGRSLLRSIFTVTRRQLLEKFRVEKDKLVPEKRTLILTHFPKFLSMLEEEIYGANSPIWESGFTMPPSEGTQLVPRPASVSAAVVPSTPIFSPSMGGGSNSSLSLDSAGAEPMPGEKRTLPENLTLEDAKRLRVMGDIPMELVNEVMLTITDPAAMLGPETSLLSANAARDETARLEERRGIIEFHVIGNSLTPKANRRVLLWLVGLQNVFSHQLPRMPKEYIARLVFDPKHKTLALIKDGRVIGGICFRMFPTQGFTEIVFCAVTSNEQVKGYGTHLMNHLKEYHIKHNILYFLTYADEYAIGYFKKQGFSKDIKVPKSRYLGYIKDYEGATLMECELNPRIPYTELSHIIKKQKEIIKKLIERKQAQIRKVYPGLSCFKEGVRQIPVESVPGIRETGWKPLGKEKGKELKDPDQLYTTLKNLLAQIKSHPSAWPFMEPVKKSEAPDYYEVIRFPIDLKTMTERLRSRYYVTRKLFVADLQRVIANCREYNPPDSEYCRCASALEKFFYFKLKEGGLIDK

The target in this experiment is Histone acetyltransferase KAT2A (Homo sapiens) (UniProt Q92830). Put plainly: qHTS Assay for Inhibitors of GCN5L2: Hit confirmation. Conditions: GCN5L2 HAT, ThioGlo1 CoA fluorescence, 20 min. An excerpt:
Histone acetyltransferase (HAT) enzymes transfer a […] group from acetyl-coenzyme A to the epsilon-amino group of conserved lysine residues of N-terminal histone tails. Acetylation results in charge neutralization of this positively charged amino acid, decreasing interactions with the […] backbone and making the DNA more accessible for transcription. HATs have been recognized as an emerging drug target for treatment of cancer, diabetes, asthma, chronic obstructive pulmonary disease, cardiac disease, and viral infection. Protein identified with HAT activity include the […] like 2 (GCN5L2, a.ka. Histone acetyltransferase KAT2A) which acetylates histone H3 at Lys9, 14, 18, 13, and to lesser extent histones H4 and H2B. This activates transcription of the gene by modulating chromatin structure and installing the acetyllysine recognition mark for bromodomain-containing coactivator proteins. A quantitative high throughput screen was developed to identify small molecule inhibitors. The assay is based on the principle that it measures formation of reduced CoA with the pro-fluorescent maleimide derivative ThioGlo1 that becomes fluorescent upon reaction with the free thiol of CoA. A large number of artifacts are expected in this primary screen, compounded by the assay format (fluorescent artifacts) and by the high top concentration tested for each substance. […] Yasgar, et al. Compound Management for Quantitative High-Throughput Screening. […] Inglese, et al. Quantitative high-throughput screening: a titration-based approach that efficiently identifies biological activities in large chemical libraries. […]
To each well of a 1,536w plate, 3ul of GCN5L2 (final concentration 20nM, in 50mM HEPES, 0.1mM EDTA (pH 7.5), 0.01% Tween-20 buffer) are added using a Kalypsys dispenser. […] Plates are read immediately on the ViewLux (PerkinElmer) (Ex340nm/Em540nm) for a 0 min read, incubated for 20 min at room temperature, and read again on the ViewLux with the same settings. The initial read was carried out to identify compounds that are potentially fluorescent.
`FC(F)(F)C1CCCN(c2nsc3ccccc23)C1` (stereo not drawn): the Potency was 2.89 µM (active).

Turning to `CC1=C/C(=N\OS(=O)(=O)c2ccccc2)C=CC1=O`, the Potency is 10.2 µM (active).

For the molecule `O=c1[nH]c2ccccc2n2c(-c3ccccc3)nnc12`, the Potency was 6.46 µM (active).
